# According to PubChem BioAssay (EPA / NIEHS):
# Active and inactive are the calls of the source. Rule for the calls: active = hit-call score of the fitted dose curve at least 0.9, where 1 is the maximum; inactive = score below 0.9.
# Assay: ATG_ISRE_CIS: Attagene CIS-FACTORIAL HepG2 Assay for human Interferon Regulatory Factor 1 (IRF1) binding to an Interferon-Stimulated Response Element (ISRE) (AID 2282948)
# Settings: HepG2 ISRE cis-reporter (Attagene), mRNA transcription readout; actives raise or lower the signal
# Description: ATG_CIS is a cell-based, multiplexed-readout assay that uses HepG2, a human liver cell line, with measurements taken at 24 hours after chemical dosing in a 24-well plate.ATG_ISRE_CIS is one of 52 assay component(s) measured or calculated from the ATG_CIS assay. It is designed to make measurements of mRNA induction, a form of inducible reporter, as detected with fluorescence intensity signals by Reverse transcription polymerase chain reaction (RT-PCR) and Capillary electrophoresis technology.Data from the assay component ATG_ISRE_CIS was analyzed into 1 assay endpoint. This assay endpoint, ATG_ISRE_CIS, was analyzed with bidirectional fitting relative to DMSO as the negative control and baseline of activity. Using a type of inducible reporter, measures of mRNA for gain or loss-of-signal activity can be used to understand the reporter gene at the transcription factor-level as they relate to the gene IRF1. Furthermore, this assay endpoint can be referred to as a primary readout, because this assay has produced multiple assay endpoints where this one serves a reporter gene function. To generalize the intended target to other relatable targets, this assay endpoint is annotated to the dna binding intended target family, where the subfamily is interferon regulatory factors.
# Human liver HepG2 cells are transiently transfected with multiple reporter transcription units (MRTUs) in 6-well plates using FuGene 6 reagent (Roche; 3 ml FuGene/1 mg DNA). The MRTU constructs are regulated by a cis-regulating element (promoter). […] A major difference between the CIS and TRANS system is that in CIS activities of endogenous TFs are measured, whereas the TRANS assay evaluates changes in activities of exogenous, chimeric NR-Gal4 proteins. […] At the end of 24 hour incubation, total RNA was isolated using TriZol reagent (Invitrogen). The isolated RNA is then reverse-transcribed using oligo(dT) primer and Mo-MLV reverse transcriptase (Invitrogen) with DNAse I (Ambion) treatment for 30 min. The one-tenth of the produced cDNA was amplified by PCR using Taq DNA polymerase (Invitrogen) and two reporter sequence-specific primers. The PCR products were fluorescently labeled by primer extension with 6-arboxyfluorescein (6-FAM) 5'-labeled reporter sequence-specific primer (2 min at 95 C, 20 s at 68 C and 10 min at 72 C) and these products were digested with 5U of HpaI (New England Biolabs) for 2h at 37 C. The fragments were purified using Qiaquick PCR columns (Qiagen), analyzed on an ABI 3130xL genetic analyzer (Applied Biosystems) with peak positions identified by using a set of X-rhodamine (ROX)-labeled MapMarker1000 molecular weight standards (BioVentures). The raw capillary electrophoresis data was processed using Attagraph software (Attagene).
Compound,outcome,AC50
C=CCCCCCCCCC=O,inactive,–
CCCCCCCC(=O)OCC,inactive,–
Clc1cccnc1,inactive,–
COc1ccc(C(=O)/C(Br)=C\C(=O)O)cc1,–,57.2 µM (active)
CC1=CC(C)C(C=O)CC1 (stereo not given),inactive,–
O=C(OCc1ccccc1)c1ccc(O)cc1,–,187 µM (active)
CC(C)(C)NC(=O)[C@H]1CC[C@H]2[C@@H]3CC[C@H]4NC(=O)C=C[C@]4(C)[C@H]3CC[C@]12C,inactive,–
CC(=O)CCC=C(C)C,inactive,–
CCC(=O)C1CC(C(C)C)CC=C1C (stereo not given),inactive,–
COC(=O)c1ccccc1C,inactive,–
C[N+](C)(C)CCCNS(=O)(=O)C(F)(F)C(F)(F)C(F)(F)C(F)(F)C(F)(F)C(F)(F)C(F)(F)C(F)(F)F,inactive,–
CC(C)(O)Cc1ccccc1,inactive,–
CC(C)c1cc(C(C)C)cc(C(C)C)c1,–,176 µM (active)
COc1cc(O)c(C(=O)c2ccccc2)cc1S(=O)(=O)O,inactive,–
CCOC(=O)C1=NN(c2ccc(Cl)cc2Cl)C(C)(C(=O)OCC)C1 (stereo not given),inactive,–
CC(=O)/C=C/C1C(C)=CCCC1(C)C (stereo not given),inactive,–
CCCC1CCCC(=O)O1 (stereo not given),inactive,–
NC(=O)Nc1ccccc1,inactive,–
CCCCNS(=O)(=O)c1ccc(C)cc1,inactive,–
Cc1c(C(=O)c2c[nH]n(C)c2=O)ccc(S(C)(=O)=O)c1C1=NOCC1,inactive,–

Compound,outcome,AC50
CC/C=C\CCOC(=O)c1ccccc1O,inactive,–
O=C(Cl)c1c(Cl)c(Cl)c(C(=O)Cl)c(Cl)c1Cl,inactive,–
N#Cc1ccc(C(c2ccc(C#N)cc2)n2cncn2)cc1,inactive,–
C=C(C)C1CC=C(C)C(OC(C)=O)C1 (stereo not given),inactive,–
CC12CCC(CC1)C(C)(C)O2,inactive,–
Cc1c[nH]c(=O)[nH]c1=O,inactive,–
Nc1ncnc2nc[nH]c12,inactive,–
CO[Si](CCCS)(OC)OC,inactive,–
C1CCSC1,inactive,–
Oc1c(Cl)cc(Cl)c(Cl)c1Cl,inactive,–
O=C(O)CCC(=O)O,inactive,–
CCCc1ccc(O)c(OC)c1,inactive,–
COC(=O)CC(C)CCC=C(C)C (stereo not given),inactive,–
CCCCC/C=C\C/C=C\CCCCCCCC(=O)O,inactive,–
COC(OC)(C(=O)c1ccccc1)c1ccccc1,inactive,–
CCCC/C=C/C=C\C=O,–,100 µM (active)
Nc1ccc(O)c([N+](=O)[O-])c1,inactive,–
CC(C)(C)C1CCC(=O)CC1,inactive,–
C=CC(C)(CCC=C(C)C)OC(=O)C=Cc1ccccc1 (stereo not given),inactive,–
CCCCCCCOC(=O)c1ccc(O)cc1,inactive,–
